# Test results from PubChem BioAssay (NCI).
# Compounds without any hit were thinned out: in the full panel of roughly 83,000, 20% have a hit.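 Percent growth is the endpoint: 0 to 100 indicates growth inhibition (40 means 60% inhibition), 0 means no net growth, and negative values indicate cell death.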 The source made the active and inactive calls. Rule for the calls: active = growth percent below 10; inactive = the rest.
# Experiments:
# Assay in all cases: NCI-60 one-dose screen, 48 h (100 = growth as untreated, 0 = no growth, -100 = all killed)
# Details in all cases: 10 µM unless noted
# SR leukemia = tested on: SR leukemia
# RPMI-8226 leukemia = tested on: RPMI-8226 leukemia
# OVCAR-8 ovarian = tested on: OVCAR-8 ovarian
# OVCAR-5 ovarian = tested on: OVCAR-5 ovarian
# OVCAR-4 ovarian = tested on: OVCAR-4 ovarian
# SK-OV-3 ovarian = tested on: SK-OV-3 ovarian
# IGROV1 ovarian = tested on: IGROV1 ovarian
# OVCAR-3 ovarian = tested on: OVCAR-3 ovarian
# HS 578T breast = tested on: HS 578T breast
# NCI/ADR-RES ovarian = tested on: NCI/ADR-RES ovarian
SMILES,growth (SR leukemia),growth (RPMI-8226 leukemia),growth (OVCAR-8 ovarian),growth (OVCAR-5 ovarian),growth (OVCAR-4 ovarian),growth (SK-OV-3 ovarian),growth (IGROV1 ovarian),growth (OVCAR-3 ovarian),growth (HS 578T breast),growth (NCI/ADR-RES ovarian)
O=c1[nH]nc(-c2ccccc2)c2sc3ncc(-c4ccc(Br)cc4)n3c12,26.1% (inactive),12.4% (inactive),46.5% (inactive),90.4% (inactive),85.5% (inactive),70.6% (inactive),40.4% (inactive),0.339% (active),32.4% (inactive),98.2% (inactive)
O=[N+]([O-])c1ccc(NC(=S)N/N=C/c2cc3ccccc3n3nnnc23)cc1,4.33% (active),47.7% (inactive),71.2% (inactive),79.6% (inactive),63.8% (inactive),73.7% (inactive),54.5% (inactive),14.3% (inactive),67% (inactive),51.7% (inactive)
CCOc1cccc(-c2nc(N)nc(Nc3ccccc3SSc3ccccc3Nc3nc(N)nc(-c4cccc(OCC)c4)n3)n2)c1,7.62% (active),56.4% (inactive),59.9% (inactive),99.7% (inactive),71.7% (inactive),125% (inactive),62.6% (inactive),80.2% (inactive),69.2% (inactive),19% (inactive)
COc1ccc(/C=C2\COc3ccc(-c4ccccc4)cc3C2=O)c(OC)c1,69.1% (inactive),77.4% (inactive),96.4% (inactive),101% (inactive),64.7% (inactive),107% (inactive),120% (inactive),98.3% (inactive),125% (inactive),72.6% (inactive)
O=C1c2ccc3c4c(ccc(c24)C(=O)N1CCCNCc1ccccc1F)C(=O)N(CCCNCc1ccccc1F)C3=O,-37.8% (active),-32.2% (active),-17.4% (active),-23% (active),-98.4% (active),-21.8% (active),-57.7% (active),-63% (active),-23.7% (active),-18.4% (active)
O=C(Nc1ccc(-c2ccc3c(c2)NC(=O)/C3=C\c2ccc[nH]2)cc1)NC1CC1,34.8% (inactive),87% (inactive),109% (inactive),105% (inactive),98.3% (inactive),118% (inactive),96.6% (inactive),107% (inactive),97.1% (inactive),105% (inactive)
CC(=O)Nc1ccc(-n2cnc3cc(-c4ccc(OCCN5CCCCC5)cc4)ccc32)cc1,-9.89% (active),54% (inactive),87.1% (inactive),104% (inactive),82.6% (inactive),139% (inactive),97.4% (inactive),98.4% (inactive),95.3% (inactive),97.2% (inactive)
Cc1cccc(NC(=O)Nc2ccc(-n3cnc4cc(-c5ccc(O)cc5)ccc43)cc2)c1,19.7% (inactive),12.4% (inactive),17.6% (inactive),76.8% (inactive),27.4% (inactive),60.3% (inactive),33.2% (inactive),20.4% (inactive),82% (inactive),39.5% (inactive)
O=C(NCCc1ccccc1)Nc1ccc2cc3ccc(NC(=O)NCCc4ccccc4)cc3nc2c1,-30.2% (active),49.1% (inactive),23.8% (inactive),50.6% (inactive),62.6% (inactive),41.4% (inactive),48.2% (inactive),19.2% (inactive),-26.2% (active),105% (inactive)
NNC(=O)c1ccc(-n2nc(-c3ccccc3)c3ccccc32)cc1,83.5% (inactive),86.4% (inactive),77% (inactive),93.8% (inactive),23.9% (inactive),98.9% (inactive),73.7% (inactive),8.87% (active),73% (inactive),91.5% (inactive)
Brc1ccc2[nH]cc(-c3cncn3CCc3ccccc3)c2c1,40.7% (inactive),29.7% (inactive),66.9% (inactive),71% (inactive),25.9% (inactive),64.9% (inactive),76.9% (inactive),36.7% (inactive),12.8% (inactive),49.6% (inactive)
CCOC(=O)c1cc(C(=O)c2cc(OC)cc(OC)c2)n2ccc3ccccc3c12,116% (inactive),108% (inactive),89.9% (inactive),98% (inactive),88.8% (inactive),98.2% (inactive),102% (inactive),112% (inactive),82.5% (inactive),92.8% (inactive)
c1ccc2c(-c3c[nH]c4ccccc34)c3c(cc2c1)[nH]c1ccccc13,29.4% (inactive),54.5% (inactive),90.7% (inactive),96% (inactive),57.8% (inactive),84.5% (inactive),69% (inactive),59.3% (inactive),84.1% (inactive),56.6% (inactive)
O=C(Nc1ccccc1C(=O)N/N=C(\c1ccccc1)c1ccccn1)c1ccc(F)cc1,14.4% (inactive),29.1% (inactive),17.1% (inactive),41.7% (inactive),,2.2% (active),22.8% (inactive),18.1% (inactive),59.9% (inactive),
COc1ccc(CC(C)=C(c2ccc(OCCN3CCCCCC3)cc2)c2ccc(OCCN3CCCCCC3)cc2)cc1,-32.2% (active),-57.9% (active),-78.1% (active),-95.9% (active),-83.9% (active),-90.1% (active),-77.8% (active),-89.2% (active),-61% (active),-90.3% (active)
N#CC1=C(/N=C/c2ccccc2)Oc2c(ccc3ccccc23)C1c1ccc([N+](=O)[O-])cc1 (centres undefined),81% (inactive),92% (inactive),95% (inactive),101% (inactive),,86.9% (inactive),56.6% (inactive),86.4% (inactive),91.6% (inactive),95.6% (inactive)
ClC1=C(Br)C(Br)(Br)C(=C(Br)Br)C1(Br)Br,44% (inactive),73.1% (inactive),85.1% (inactive),110% (inactive),99.1% (inactive),118% (inactive),102% (inactive),75% (inactive),103% (inactive),110% (inactive)
N#CC1=C(N)Oc2c(cnn2-c2ccc([N+](=O)[O-])cc2[N+](=O)[O-])C1c1ccccc1 (centres undefined),98.2% (inactive),92.5% (inactive),101% (inactive),99.1% (inactive),109% (inactive),112% (inactive),100% (inactive),112% (inactive),89% (inactive),101% (inactive)
Cc1cc2nc3c4cccc(O)c4n(CCN(C)C)c3nc2cc1C,4.12% (active),-5.71% (active),38% (inactive),55.3% (inactive),,46.3% (inactive),19.1% (inactive),45.4% (inactive),72.8% (inactive),
CC(C)(C)CC(C)(C)n1nnnc1C(NC12CC3CC(CC(C3)C1)C2)c1ccccc1 (centres undefined),80.3% (inactive),68.8% (inactive),96% (inactive),103% (inactive),,120% (inactive),87.1% (inactive),98.1% (inactive),99.9% (inactive),86.1% (inactive)
O=C1c2ccccc2CCC12OC2c1cn(-c2ccccc2)nc1-c1ccc(Cl)cc1 (centres undefined),70.4% (inactive),81.3% (inactive),94.5% (inactive),111% (inactive),99.2% (inactive),111% (inactive),95.1% (inactive),115% (inactive),93.3% (inactive),102% (inactive)
CCOC(=O)[C@@H]1CCCN(S(=O)(=O)c2ccc(S(=O)(=O)N(CC)CC)c(F)c2)C1,60.1% (inactive),61% (inactive),77.8% (inactive),95.5% (inactive),,82.4% (inactive),93.5% (inactive),88% (inactive),93.5% (inactive),47.2% (inactive)
CC(=O)[C@@H]1CC[C@]2(CO)CC[C@]3(C)[C@H](CC[C@@H]4[C@@]5(C)CCCNC(C)(C)[C@@H]5CC[C@]43C)[C@@H]12,86.8% (inactive),98.6% (inactive),105% (inactive),102% (inactive),,122% (inactive),99.1% (inactive),97.2% (inactive),96.1% (inactive),
COc1ccc(C(=O)c2cc(C)c(OC)c(C)c2)c(OC)c1OC(=O)C(Cl)Cl,16% (inactive),23.4% (inactive),10.1% (inactive),45.2% (inactive),,-2.06% (active),22.3% (inactive),-4.52% (active),20.5% (inactive),-3.92% (active)
Cc1cc2cc3ccc(N(C)C)cc3nc2cc1N,-2.93% (active),-19.1% (active),-2.19% (active),3.07% (active),,-8.06% (active),-1.84% (active),-24.7% (active),-32.5% (active),42.4% (inactive)
CCCCCN1C=C/C(=C\C(=O)N(C)c2ccc(OC(F)(F)F)cc2)c2ccccc21,100% (inactive),94.7% (inactive),95.3% (inactive),100% (inactive),87.6% (inactive),90.6% (inactive),93.2% (inactive),105% (inactive),90.5% (inactive),105% (inactive)
C#CCNC(=O)[C@]1(C)CC[C@]2(C)CC[C@@H]3C(=CC[C@H]4[C@@]3(C)CC[C@H]3C(C)(C)C(=O)CC[C@]43C)[C@@H]2C1,55.9% (inactive),69.1% (inactive),96.8% (inactive),102% (inactive),91.4% (inactive),92.1% (inactive),60.1% (inactive),95.7% (inactive),126% (inactive),94.2% (inactive)
